Experiment [1] can be described thus: NCI Yeast Anticancer Drug Screen. Data for the rad50 strain (AID 155).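 Also: 0% = growth of vehicle-only cultures of the same strain.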 Conditions: S. cerevisiae rad50 strain growth inhibition, stronger effect = higher value. An outline of the steps: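 Relative growth inhibition (compound vs vehicle) was measured in yeast with a defined repair-gene alteration.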
A short description of experiment [2]: NCI Yeast Anticancer Drug Screen. Data for the mec2-1 strain (AID 157). Conditions: S. cerevisiae mec2-1 strain, stronger effect = higher value. An outline of the steps: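 Vehicle-treated cultures served as reference for growth inhibition of compound-exposed mec2-1 yeast.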
Experiment [3] in a line: NCI Yeast Anticancer Drug Screen. Data for the sgs1 mgt1 strain (AID 161).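 Also: 0% = growth of cultures given vehicle only.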 Conditions: S. cerevisiae sgs1 mgt1 strain, stronger effect = higher value. The method, boiled down: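 Test agents were incubated with a DNA-repair-mutant yeast strain. Growth was then read and compared against vehicle-treated controls.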
Experiment [4] is described as follows: NCI Yeast Anticancer Drug Screen. Data for the cln2 rad14 strain (AID 165).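 Also: 0% = growth equal to vehicle treated cultures.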 Conditions: S. cerevisiae cln2 rad14 strain, stronger effect = higher value. The method, boiled down:
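Each compound was tested on cln2 rad14 yeast. Inhibition of growth was calculated against vehicle-exposed controls.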

Experiment [5] in a line: NCI Yeast Anticancer Drug Screen. Data for the bub3 strain (AID 167). Conditions: S. cerevisiae bub3 mutant strain, stronger effect = higher value. An outline of the steps: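 Screening used yeast with an engineered genetic alteration affecting cell cycle control. Compound-exposed cultures were compared with vehicle cultures, and reduced growth was taken as inhibition.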
Experiment [6] in a line: NCI Yeast Anticancer Drug Screen. Data for the mlh1 rad18 strain (AID 175). Conditions: S. cerevisiae mlh1 rad18 strain growth inhibition, stronger effect = higher value. The method, boiled down: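 Vehicle-treated cultures served as the reference for growth inhibition in a yeast strain carrying DNA damage repair alterations exposed to each compound.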
Where [7] appears, read: at 5.0 µM (retest, dose inferred, filed as 0.5).
Setting [8] is: at 50.0 µM (retest, dose inferred, filed as 5.0).

Several values for one entry are separate records, joined by “and”; a condition that tells them apart may be missing. Equal values may be shown once. The panel holds about 79,000 compounds, 15% with a hit somewhere; the sample as a whole holds those more often. Some structures have more than one record in an assay (separate samples or runs), and their calls can disagree. Activity calls are given as the source filed them. Rule as the data show it: active = growth inhibition above about 70%; inactive = the rest.

For the compound `CC(C)(C)CC(C)(C)c1ccc(O)cc1`, the growth inhibition in experiment [1] (setting [7]) is -11% (inactive); in experiment [1] (setting [8]) it was 99% (active); in experiment [1] (at 50.0 µM), 99.7% (active); in experiment [2] (setting [7]), -12% (inactive); in experiment [2] (setting [8]), 99% (active); in experiment [2] (at 50.0 µM) it was 99.7% (active). The growth inhibition in experiment [3] (setting [7]) is -6% (inactive); in experiment [3] (setting [8]) it was 98% (active); in experiment [3] (at 50.0 µM), 99.8% (active); in experiment [4] (setting [7]), -7% (inactive); in experiment [4] (setting [8]), 99% (active); in experiment [4] (at 50.0 µM), 99.5% (active). The growth inhibition in experiment [5] (setting [7]) is -22% (inactive); in experiment [5] (setting [8]), 98% (active); in experiment [5] (at 50.0 µM), 98.5% (active); in experiment [6] (setting [7]), -9% (inactive); in experiment [6] (setting [8]) it was 99% (active); in experiment [6] (at 50.0 µM), 99.6% (active).
Turning to `NC(=O)c1ccc(N)nc1`, the growth inhibition in experiment [1] (setting [7]) is 5% (inactive); in experiment [1] (setting [8]), 30% (inactive); in experiment [1] (at 50.0 µM), 20.9% (inactive); in experiment [2] (setting [7]), -28% (inactive); in experiment [2] (setting [8]), -14% (inactive); in experiment [2] (at 50.0 µM), -14% (inactive). Also, the growth inhibition in experiment [3] (setting [7]) was -13% (inactive); in experiment [3] (setting [8]) it was 3% (inactive); in experiment [3] (at 50.0 µM), 19.4% (inactive); in experiment [4] (setting [7]) it was 10% (inactive); in experiment [4] (setting [8]), 15% (inactive); in experiment [4] (at 50.0 µM), 4.4% (inactive). In addition, the growth inhibition in experiment [5] (setting [7]) is -12% (inactive); in experiment [5] (setting [8]), 12% (inactive); in experiment [5] (at 50.0 µM), 11.2% (inactive); in experiment [6] (setting [7]), -10% (inactive); in experiment [6] (setting [8]) it was 8% (inactive); in experiment [6] (at 50.0 µM) it was 7.75% (inactive).
Regarding `C[n+]1c(/C=C/c2ccc(O)c3ncccc23)[se]c2ccccc21`, the growth inhibition was 22% (inactive) in experiment [1] (setting [7]); 93% (active) in experiment [1] (setting [8]); 93.4% (active) in experiment [1] (at 50.0 µM); 2% (inactive) in experiment [2] (setting [7]); 90% (active) in experiment [2] (setting [8]); 93.5% (active) in experiment [2] (at 50.0 µM). The growth inhibition in experiment [3] (setting [7]) was 24% (inactive); in experiment [3] (setting [8]), 91% (active); in experiment [3] (at 50.0 µM), 92.3% (active); in experiment [4] (setting [7]) it was 11% (inactive); in experiment [4] (setting [8]) it was 88% (active); in experiment [4] (at 50.0 µM), 92% (active). Further, the growth inhibition in experiment [5] (setting [7]) is 2% (inactive); in experiment [5] (setting [8]), 91% (active); in experiment [5] (at 50.0 µM) it was 93% (active); in experiment [6] (setting [7]), 43% (inactive); in experiment [6] (setting [8]), 90% (active); in experiment [6] (at 50.0 µM), 93.4% (active).
With `[O-][n+]1onc2ccccc21`, the growth inhibition in experiment [1] (setting [7]) is 47% (inactive); in experiment [1] (setting [8]), 99% (active); in experiment [1] (at 50.0 µM) it was 98.3% (active); in experiment [2] (setting [7]), 30% (inactive); in experiment [2] (setting [8]), 99% (active); in experiment [2] (at 50.0 µM), 52% (inactive). The growth inhibition in experiment [3] (setting [7]) was 29% (inactive); in experiment [3] (setting [8]), 99% (active); in experiment [3] (at 50.0 µM), 49.9% (inactive); in experiment [4] (setting [7]) it was 34% (inactive); in experiment [4] (setting [8]), 99% (active); in experiment [4] (at 50.0 µM), 97.7% (active). In addition, the growth inhibition was 38% (inactive) in experiment [5] (setting [7]); 99% (active) in experiment [5] (setting [8]); 46.7% (inactive) in experiment [5] (at 50.0 µM); 63% (inactive) in experiment [6] (setting [7]); 99% (active) in experiment [6] (setting [8]); 98.2% (active) in experiment [6] (at 50.0 µM).
Regarding `Nc1nc(N)c(-c2ccc(Cl)c(Cl)c2)c(CCc2ccc(CNC(=O)c3cc(S(=O)(=O)F)ccc3Cl)cc2)n1`, the growth inhibition in experiment [1] (setting [7]) is -4% (inactive); in experiment [1] (setting [8]), 49% (inactive); in experiment [1] (at 50.0 µM), 50.5% (inactive); in experiment [2] (setting [7]) it was -4% (inactive); in experiment [2] (setting [8]), 54% (inactive); in experiment [2] (at 50.0 µM) it was 96% (active). Further, the growth inhibition in experiment [3] (setting [7]) is -3% (inactive); in experiment [3] (setting [8]) it was 50% (inactive); in experiment [3] (at 50.0 µM), 66.8% (inactive); in experiment [4] (setting [7]), -7% (inactive); in experiment [4] (setting [8]) it was 47% (inactive); in experiment [4] (at 50.0 µM) it was 12.5% (inactive). Besides, the growth inhibition in experiment [5] (setting [7]) is -2% (inactive); in experiment [5] (setting [8]), 45% (inactive); in experiment [5] (at 50.0 µM), 74.7% (active); in experiment [6] (setting [7]), -3% (inactive); in experiment [6] (setting [8]) it was 53% (inactive); in experiment [6] (at 50.0 µM), 94.5% (active).
For the compound `CC1=C2C(=O)[C@H]3[C@@H](CC=C4C[C@@H](O)CC[C@@]43C)[C@@H]2CC[C@]12O[C@@H]1C[C@H](C)CN[C@H]1[C@H]2C`, the growth inhibition is 8% (inactive) and 2% (inactive) in experiment [1] (setting [7]); 85% (active) and 81% (active) in experiment [1] (setting [8]); 90.5% (active) and 85.8% (active) in experiment [1] (at 50.0 µM); 18% (inactive) and 3% (inactive) in experiment [2] (setting [7]); 96% (active) and 83% (active) in experiment [2] (setting [8]); 96.7% (active) and 90.8% (active) in experiment [2] (at 50.0 µM). Besides, the growth inhibition is 11% (inactive) and 5% (inactive) in experiment [3] (setting [7]); 84% (active) and 91% (active) in experiment [3] (setting [8]); 97% (active) and 87% (active) in experiment [3] (at 50.0 µM); -27% (inactive) and -9% (inactive) in experiment [4] (setting [7]); 87% (active) and 60% (inactive) in experiment [4] (setting [8]); 84.2% (active) and 81% (active) in experiment [4] (at 50.0 µM). Also, the growth inhibition in experiment [5] (setting [7]) was 22% (inactive) and 17% (inactive); in experiment [5] (setting [8]), 91% (active) and 90% (active); in experiment [5] (at 50.0 µM), 97.5% (active) and 88.5% (active); in experiment [6] (setting [7]), 10% (inactive) and 5% (inactive); in experiment [6] (setting [8]), 95% (active) and 89% (active); in experiment [6] (at 50.0 µM) it was 90.7% (active) and 87.4% (active).
Consider `Oc1cccc[c]1[Hg][Cl]`, for which the growth inhibition in experiment [1] (setting [7]) is 99% (active); in experiment [1] (setting [8]), 99% (active); in experiment [1] (at 50.0 µM), 99.5% (active); in experiment [2] (setting [7]) it was 99% (active); in experiment [2] (setting [8]) it was 100% (active); in experiment [2] (at 50.0 µM), 99.7% (active). In addition, the growth inhibition in experiment [3] (setting [7]) is 99% (active); in experiment [3] (setting [8]), 99% (active); in experiment [3] (at 50.0 µM) it was 99.5% (active); in experiment [4] (setting [7]), 100% (active); in experiment [4] (setting [8]), 99% (active); in experiment [4] (at 50.0 µM), 98.6% (active). In addition, the growth inhibition is 99% (active) in experiment [5] (setting [7]); 99% (active) in experiment [5] (setting [8]); 99.5% (active) in experiment [5] (at 50.0 µM); 99% (active) in experiment [6] (setting [7]); 99% (active) in experiment [6] (setting [8]); 99.5% (active) in experiment [6] (at 50.0 µM).
Take `CCC[As](CCC)SC1CCC2(C)C(=CCC3C4CCC(=O)C4(C)CCC32)C1` (configuration not stated): the growth inhibition was 17% (inactive) in experiment [1] (setting [7]); 98% (active) in experiment [1] (setting [8]); 49.5% (inactive) in experiment [1] (at 50.0 µM); 9% (inactive) in experiment [2] (setting [7]); 87% (active) in experiment [2] (setting [8]); 3.1% (inactive) in experiment [2] (at 50.0 µM). For the same compound, the growth inhibition is 19% (inactive) in experiment [3] (setting [7]); 84% (active) in experiment [3] (setting [8]); 82% (active) in experiment [3] (at 50.0 µM); -3% (inactive) in experiment [4] (setting [7]); 89% (active) in experiment [4] (setting [8]); 34.8% (inactive) in experiment [4] (at 50.0 µM). Further, the growth inhibition in experiment [5] (setting [7]) was 0% (inactive); in experiment [5] (setting [8]), 77% (active); in experiment [5] (at 50.0 µM), 17.4% (inactive); in experiment [6] (setting [7]), 11% (inactive); in experiment [6] (setting [8]), 97% (active); in experiment [6] (at 50.0 µM), 88.5% (active).
Take `CCOC(=O)C(Cc1ccc(O)cc1)NCc1ccc(N(CCCl)CCCl)cc1` (configuration not stated): the growth inhibition in experiment [1] (setting [7]) is 83% (active); in experiment [1] (setting [8]), 83% (active); in experiment [1] (at 50.0 µM), 37.8% (inactive); in experiment [2] (setting [7]) it was 36% (inactive); in experiment [2] (setting [8]) it was 94% (active); in experiment [2] (at 50.0 µM), 69.1% (inactive). In addition, the growth inhibition was 64% (inactive) in experiment [3] (setting [7]); 99% (active) in experiment [3] (setting [8]); 72.2% (active) in experiment [3] (at 50.0 µM); 52% (inactive) in experiment [4] (setting [7]); 84% (active) in experiment [4] (setting [8]); 56.7% (inactive) in experiment [4] (at 50.0 µM). The growth inhibition was 65% (inactive) in experiment [5] (setting [7]); 94% (active) in experiment [5] (setting [8]); 69.5% (inactive) in experiment [5] (at 50.0 µM); 80% (active) in experiment [6] (setting [7]); 76% (active) in experiment [6] (setting [8]); 76.7% (active) in experiment [6] (at 50.0 µM).

The record behind these values is PubChem BioAssay (NCI).
